The nature of this assay: modulators of mitochondrial supercomplex assembly, cell-based, luminescence, Hoechst nuclei count (AID 1645838).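 On all read-outs here: control cybrid cells.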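 On z-score: higher means more mitochondrial supercomplex formation.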 The note with it: Cells, luminescence/Hoechst cell count ratio, supercomplex reporter; for z-score: stronger effect = higher value; for cell count: measured here: cell number, Hoechst nuclei count.
Setting [1] is: library stock concentration (final well concentration not given) 46 uM.
The mark [2] stands for this setting: library stock concentration (final well concentration not given) 278 uM.
[3] abbreviates: library stock concentration (final well concentration not given) 1.67 mM.
[4] abbreviates: library stock concentration (final well concentration not given) 10 mM.
The mark [5] stands for this setting: library stock concentration (final well concentration not given) 80 uM.
The mark [6] stands for this setting: library stock concentration (final well concentration not given) 400 uM.
Where [7] appears, read: library stock concentration (final well concentration not given) 2 mM.

Among all 2,000 compounds or so, about 100 (5%) were called active. No stated cut-off is given here; in the data, active means z-score above about 2; inactive means the rest. Only a selection was taken, and actives are over-represented in it overall.

For the compound `CCCCC/C=C/C=C1/C=CC(=O)[C@@H]1CCCCCCC(=O)O`, the z-score was -0.804 (inactive) and the cell count worked out at 5740.

Take `CN1c2ccc([N+](=O)[O-])cc2N=C(c2ccc(C(=O)O)cc2)c2cc3c(cc21)C(C)(C)CCC3(C)C`: the z-score was -0.143 (inactive) under setting [1], -0.194 (inactive) under setting [2], -0.234 (inactive) under setting [3] and -0.264 (inactive) under setting [4]. Further, the cell count is, setting by setting: under setting [1], 5860; under setting [2], 5990; under setting [3], 5440; under setting [4], 4270.

In the case of `O=C(O)c1ccc2nc(-c3cc(Cl)cc(Cl)c3)oc2c1`, the z-score runs as follows: under setting [1], 0.415 (inactive); under setting [2], 0.328 (inactive); under setting [3], 0.106 (inactive); under setting [4], 0.34 (inactive). For the same compound, the cell count is, setting by setting: under setting [1], 6810; under setting [2], 6930; under setting [3], 7500; under setting [4], 7380.

For the compound `O=C(O)c1cc2ccccc2c(Cc2c(O)c(C(=O)O)cc3ccccc23)c1O`, the z-score was -0.00825 (inactive) under setting [5], 0.355 (inactive) under setting [6], 0.379 (inactive) under setting [7] and 0.06 (inactive) under setting [4]. In addition, the cell count runs as follows: under setting [5], 4700; under setting [6], 4390; under setting [7], 4510; under setting [4], 4530.

For `Nc1ccc(O)c(C(=O)O)c1`, the z-score was -0.67 (inactive) and the cell count turned out to be 5710.

For `O=C(O)c1cc(O)c2ccccc2c1O`, the z-score is 0.31 (inactive) under setting [1], 1.17 (inactive) under setting [2], 0.601 (inactive) under setting [3] and 2.64 (active) under setting [4]. Also, the cell count reads like this: under setting [1], 6560; under setting [2], 6080; under setting [3], 6240; under setting [4], 3940.

For the compound `C=C1C[C@H](O)[C@H](C/C=C\CCCC(=O)O)[C@H]1/C=C/[C@@H](O)CCCCC`, the z-score was -0.218 (inactive) and the cell count turned out to be 5720.

With `CC(C)c1ccccc1S(=O)(=O)c1cc(N)c2ncccc2c1[N+](=O)[O-]`, the z-score reads like this: under setting [1], -0.201 (inactive); under setting [2], 0.537 (inactive); under setting [3], 0.241 (inactive); under setting [4], 2.73 (active). The cell count worked out at 6190 under setting [1], 6010 under setting [2], 6020 under setting [3] and 4420 under setting [4].

Regarding `CC(C)(O)c1ccccc1CCC(SCC1(CC(=O)O)CC1)c1cccc(C=Cc2ccc3ccc(Cl)cc3n2)c1` (centres undefined), the z-score by setting is: under setting [5], 0.0351 (inactive); under setting [6], -0.104 (inactive); under setting [7], -0.0351 (inactive); under setting [4], -0.342 (inactive). Further, the cell count by setting is: under setting [5], 5230; under setting [6], 5680; under setting [7], 5330; under setting [4], 4770.

In the case of `CCCCC[C@H](O)/C=C/[C@H]1[C@H](O)CC(=O)[C@H]1C/C=C\CCCC(=O)OC(C)C`, the z-score was 0.469 (inactive) and the cell count worked out at 4980.

Take `CCCNC(=O)C1OC1C(=O)N[C@@H](C(=O)N1CCCC1C(=O)O)C(C)CC` (some centres undefined): the z-score runs as follows: under setting [5], -0.18 (inactive); under setting [6], 0.0728 (inactive); under setting [7], -0.0724 (inactive); under setting [4], -0.194 (inactive). In addition, the cell count by setting is: under setting [5], 4940; under setting [6], 4970; under setting [7], 4760; under setting [4], 5370.

On to `O=c1c(-c2ccc(O)cc2)coc2cc(O)cc(O)c12`, for which the z-score was 0.997 (inactive) and the cell count is 5200. Also, under setting [1], the z-score was 0.276 (inactive) and the cell count was 6440. Besides, under setting [2], the z-score is -0.193 (inactive) and the cell count was 6300. Besides, under setting [3], the z-score was 0.316 (inactive) and the cell count was determined as 6710. Under setting [4], the z-score was 2.63 (active) and the cell count worked out at 5450.

On to `O=c1c(-c2ccc(O)c(O)c2)coc2cc(O)ccc12`, for which the z-score is, setting by setting: under setting [1], -0.245 (inactive); under setting [2], -0.0571 (inactive); under setting [3], -0.19 (inactive); under setting [4], 0.665 (inactive). Further, the cell count was 6940 under setting [1], 6400 under setting [2], 6560 under setting [3] and 5440 under setting [4].

For the compound `O=c1c(-c2ccc(O)cc2)coc2cc(O)ccc12`, the z-score is 0.504 (inactive) and the cell count is 5430.

For the compound `O=C(Oc1nsnc1N1CCCCC1)N1CCOCC1`, the z-score reads like this: under setting [5], 0.263 (inactive); under setting [6], 0.6 (inactive); under setting [7], 0.737 (inactive); under setting [4], 1.45 (inactive). In addition, the cell count is, setting by setting: under setting [5], 4950; under setting [6], 4960; under setting [7], 4530; under setting [4], 4260.

As for `CCCCCCCCCCCCCCC(F)C(=O)O` (centres undefined), the z-score was -0.112 (inactive) and the cell count came to 5870.

With `CC(C)CCOc1ccc(N)cc1`, the z-score is -0.619 (inactive) and the cell count was found to be 5370.

Consider `N=C(N)c1ccc2cc(OC(=O)c3ccc(N=C(N)N)cc3)ccc2c1`, for which the z-score is, setting by setting: under setting [1], 0.0192 (inactive); under setting [2], 0.31 (inactive); under setting [3], -0.356 (inactive); under setting [4], -0.0213 (inactive). The cell count amounted to 6960 under setting [1], 6430 under setting [2], 7070 under setting [3] and 6560 under setting [4].

Turning to `O=C(O)c1ccc(Nc2ncc3c(n2)-c2ccc(Cl)cc2C(c2c(F)cccc2F)=NC3)cc1`, the outcome (library stock 10 mM) is “inactive; censored for cell count”. Further, the z-score is -0.747 (inactive) under setting [5], -0.464 (inactive) under setting [6] and -0.071 (inactive) under setting [7]. Further, the cell count by setting is: under setting [5], 4990; under setting [6], 4350; under setting [7], 3530.

`COc1cc(Nc2ncc3c(n2)-c2ccc(Cl)cc2C(c2c(F)cccc2OC)=NC3)ccc1C(=O)O`: the outcome is, setting by setting: (library stock 1.67 mM) “inactive; censored for cell count”; (library stock 10 mM) “inactive; censored for cell count”. In addition, the z-score is, setting by setting: under setting [1], -0.133 (inactive); under setting [2], 1.85 (inactive). The cell count is, setting by setting: under setting [1], 5510; under setting [2], 2620.

Regarding `Cc1cnc(Nc2ccc(F)cc2Cl)nc1-c1c[nH]c(C(=O)NC(CO)c2cccc(Cl)c2)c1` (centres undefined), the outcome (library stock 10 mM) was “inactive; censored for cell count”. Moreover, the z-score was -0.208 (inactive) under setting [1], -0.12 (inactive) under setting [2] and 2.01 (active) under setting [3]. Moreover, the cell count amounted to 6210 under setting [1], 6120 under setting [2] and 3060 under setting [3].

For the origin of these results see PubChem BioAssay AID1645838 (ICCB-Longwood Screening Facility, Harvard Medical School, 2021).
